Assay results reported in PubChem BioAssay (Tox21).
Results filed as inconclusive are left out. Activity calls are given as the source filed them. Unless noted, calls come from the whole dose curve; as a rule, active = well fitted curve in the direction sought with a large enough effect in the repeat runs; inconclusive = weak or mixed curves; inactive = no such curve, though single readings can be large; an effect the other way counts as inactive or inconclusive.

Columns and labels:
[1] = qHTS assay to identify small molecule antagonists of the glucocorticoid receptor (GR) signaling pathway - cell viability counter screen (AID 720693); note: nearly all actives have a fitted effect of over 55% in size
[2] = qHTS assay for identifying genotoxic compounds that show differential cytotoxicity against isogenic chicken DT40 cell lines with known DNA damage response pathways - wild type cell line (AID 743012); note: nearly all actives have a fitted effect of over 60% in size; note: potency is the fitted concentration of half-maximal effect
How it was run: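 Wild-type DT40 cells (300/well) exposed to compounds for 40 hours at 37 C/5% CO2. Viability read by CellTiter-Glo luminescence after 30 min at room temperature.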

[3] = qHTS assay for identifying genotoxic compounds that show differential cytotoxicity against isogenic chicken DT40 cell lines with known DNA damage response pathways - Rev3 mutant cell line (AID 743014); note: nearly all actives have a fitted effect of over 55% in size; note: potency is the fitted concentration of half-maximal effect
[4] = qHTS assay for identifying genotoxic compounds that show differential cytotoxicity against isogenic chicken DT40 cell lines with known DNA damage response pathways - Rad54/Ku70 mutant cell line (AID 743015); note: nearly all actives have a fitted effect of over 60% in size
[5] = qHTS assay to identify small molecule antagonists of the androgen receptor (AR) signaling pathway - cell viability counter screen (AID 743033; note: nearly all actives have a fitted effect of over 45% in size)
[6] = qHTS assay to identify small molecule antagonists of the androgen receptor (AR) signaling pathway using the MDA cell line - cell viability counter screen (AID 743041; note: nearly all actives have a fitted effect of over 45% in size)
How it was run: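 Viability counter screen run alongside the AR antagonist reporter: cells seeded 5 h before compound, R1881 added, 16 h incubation at 37C without CO2, fluorescent CellTiter-Fluor signal quantified.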

[7] = qHTS assay to identify small molecule antagonists of the thyroid receptor (TR) signaling pathway - cell viability counter screen (AID 743064); note: nearly all actives have a fitted effect of over 50% in size
How it was run: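 Same-well viability check: GH3.TRE-Luc cells stimulated with 1 nM T3 alongside test compound for 23.5 h, followed by CellTiter-Fluor fluorescence.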

[8] = target: Androgen receptor (Homo sapiens) (UniProt P10275); test: qHTS assay to identify small molecule agonists of the androgen receptor (AR) signaling pathway (AID 743036; active = well fitted activation curve with a large enough effect in the signal ratio in the repeat runs, with a control signal flat, not every such curve was filed as active; the % refers to the signal ratio)
Chain of Androgen receptor (Homo sapiens) (P10275 whole entry, looked up): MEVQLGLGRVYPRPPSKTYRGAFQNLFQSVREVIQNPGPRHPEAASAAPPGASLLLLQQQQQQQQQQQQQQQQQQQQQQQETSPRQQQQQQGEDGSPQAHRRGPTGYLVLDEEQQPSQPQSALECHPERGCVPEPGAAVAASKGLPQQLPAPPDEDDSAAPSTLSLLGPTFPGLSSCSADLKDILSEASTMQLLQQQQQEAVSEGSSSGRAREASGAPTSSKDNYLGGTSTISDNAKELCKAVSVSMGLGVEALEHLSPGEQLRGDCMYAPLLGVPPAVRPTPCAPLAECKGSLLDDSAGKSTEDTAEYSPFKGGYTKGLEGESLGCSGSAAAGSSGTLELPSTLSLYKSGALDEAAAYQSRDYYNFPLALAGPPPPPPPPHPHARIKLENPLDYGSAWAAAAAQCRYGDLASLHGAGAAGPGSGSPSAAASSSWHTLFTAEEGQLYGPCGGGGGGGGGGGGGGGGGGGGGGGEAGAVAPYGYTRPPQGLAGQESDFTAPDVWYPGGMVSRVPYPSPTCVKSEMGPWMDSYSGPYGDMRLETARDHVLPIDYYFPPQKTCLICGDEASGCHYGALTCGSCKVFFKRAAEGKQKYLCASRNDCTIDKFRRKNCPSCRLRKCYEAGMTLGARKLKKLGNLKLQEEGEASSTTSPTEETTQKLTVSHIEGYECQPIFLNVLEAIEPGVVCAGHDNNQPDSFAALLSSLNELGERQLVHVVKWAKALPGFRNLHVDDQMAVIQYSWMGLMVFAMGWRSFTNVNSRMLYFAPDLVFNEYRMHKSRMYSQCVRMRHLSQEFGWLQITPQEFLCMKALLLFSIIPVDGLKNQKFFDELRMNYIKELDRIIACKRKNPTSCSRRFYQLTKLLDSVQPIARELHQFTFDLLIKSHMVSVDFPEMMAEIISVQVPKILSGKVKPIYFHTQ
How it was run: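 Agonist activity was scored by beta-lactamase reporter fluorescence in stably transfected HEK293 cells exposed to compounds for 16 h at 37C and 5% CO2. Substrate loading took 2 h at room temperature.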

[9] = target: Androgen receptor (Homo sapiens) (UniProt P10275); test: qHTS assay to identify small molecule agonists of the androgen receptor (AR) signaling pathway using the MDA cell line (AID 743040; note: nearly all actives have a fitted effect of over 20% in size)
How it was run: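 Luminescence from ONE-Glo, read after 30 min at room temperature, reflects MMTV-driven luciferase in MDA-kb2 cells (AR- and GR-responsive). Treatment lasted 16 h at 37C, 0% CO2.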

[10] = target: Androgen receptor (Homo sapiens) (UniProt P10275); test: qHTS assay to identify small molecule antagonists of the androgen receptor (AR) signaling pathway using the MDA cell line (AID 743042; note: nearly all actives have a fitted effect of over 55% in size)
How it was run: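 MDA-kb2 cells (human breast carcinoma, stably carrying an MMTV-luciferase reporter responsive to AR and GR) were plated at 3,000 cells/well and preincubated 5 hr at 37C, then given compound plus R1881 agonist for 16 h. ONE-Glo luminescence was read.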

Measured: Potency

C[C@@H]1CC[C@@]2(OC1)O[C@H]1C[C@H]3[C@@H]4CC[C@H]5C[C@@H](O)CC[C@]5(C)[C@H]4CC(=O)[C@]3(C)[C@H]1[C@@H]2C
not listed: [8] | [9] | [10]
inactive: all other assays above

O=C(O)Cc1ccccc1Oc1ccc(Cl)cc1Cl
inactive: [1] | [2] | [3] | [4] | [6]

CCCCC(CC)COC(=O)CC#N (stereo not drawn)
inactive: [1] | [2] | [3] | [4] | [6] | [7]

CCCCCC(CC)OC(=O)CCCOc1ccc(Cl)cc1Cl (stereo not drawn)
not listed: [8] | [9] | [10]
inactive: all other assays above

CC(C)c1cc(C(C)C)cc(C(C)C)c1
not listed: [8] | [9] | [10]
inactive: all other assays above

CC(=O)Nc1ccc(S(=O)(=O)Nc2cc(C)on2)cc1
inactive: [1] | [2] | [3] | [4] | [6] | [7]

Clc1cc(Cl)c(Cl)c(Cl)c1Cl
not listed: [8] | [9] | [10]
inactive: all other assays above

CC(C)OCCO
inactive: [1] | [2] | [3] | [4] | [6] | [7]

CCCc1ccc(O)c(OC)c1
not listed: [8] | [9] | [10]
inactive: all other assays above

COc1cc(C(=O)NC2CCCNC2)cc(OC)c1OC (stereo not drawn)
inactive: [1] | [2] | [3] | [4] | [6]

NC[C@H]1O[C@H](O[C@H]2[C@H](O)[C@@H](O[C@H]3O[C@H](CO)[C@@H](O)[C@H](N)[C@H]3O)[C@H](N)C[C@@H]2N)[C@H](N)[C@@H](O)[C@@H]1O
inactive: [1] | [2] | [3] | [4] | [6] | [7]

CC(C)=CCC/C(C)=C\C#N
inactive: [1] | [2] | [3] | [4] | [6]

O=CN1CCCCC1
inactive: [1] | [2] | [3] | [4] | [6]

CCc1ccc(CC)cc1
inactive: [1] | [2] | [3] | [4] | [6] | [7]

O=C(CCBr)N1CCN(C(=O)CCBr)CC1
not listed: [8] | [9] | [10]
inactive: all other assays above

CCN(CC)CC
not listed: [8] | [9] | [10]
inactive: all other assays above

C[C@@H](CN1CC(=O)NC(=O)C1)N1CC(=O)NC(=O)C1
not listed: [4] | [5]
inactive: all other assays above

Cc1ccc(OC(=O)CC(C)C)cc1
inactive: [1] | [2] | [3] | [5] | [6] | [7]

C/C=C(\C)C=O
inactive: [1] | [2] | [3] | [4] | [6] | [7]

CCCCCCCCCCCCCC(=O)OCC
inactive: [1] | [2] | [3] | [5] | [6] | [7]

CCCCCCCCCCCCCCCC/C=C/C1CC(=O)OC1=O (stereo not drawn)
inactive: [1] | [2] | [3] | [5] | [6]

C=CC(=O)OCC[N+](C)(C)C
inactive: [1] | [2] | [3] | [5] | [6] | [7]

NS(=O)(=O)c1cc2c(cc1C(F)(F)F)NCNS2(=O)=O
inactive: [1] | [2] | [3] | [4] | [6] | [7]

CC(C)(Sc1cc(C(C)(C)C)c(O)c(C(C)(C)C)c1)Sc1cc(C(C)(C)C)c(O)c(C(C)(C)C)c1
inactive: [1] | [2] | [3] | [5] | [6] | [7]

CC(=O)OCC(=O)[C@@]1(O)CC[C@H]2[C@@H]3CCC4=CC(=O)C=C[C@]4(C)[C@H]3[C@@H](O)C[C@@]21C
inactive: [1] | [2] | [3] | [5] | [6]

C=CCN1CCc2nc(N)sc2CC1
not listed: [4]
inactive: all other assays above

C[C@@H]1NC(=O)[C@@H](N)CNC(=O)[C@H](C2CCNC(N)=N2)NC(=O)/C(=C/NC(N)=O)NC(=O)[C@H](CNC(=O)C[C@@H](N)CCCN)NC1=O (stereo partly drawn)
inactive: [1] | [2] | [3] | [5] | [6] | [7]

O=C(O)CCCCCCCCCC(=O)O
active: [2] 30.6 µM | [3] 34.4 µM
inactive: [1] | [5] | [9] | [6] | [10]

CC(C)(C)OC=O
inactive: [1] | [2] | [3] | [4] | [6] | [7]

COCc1nnc(-c2ccc[n+]([O-])c2)n1-c1c(Cl)c(Cl)cc2[nH]c(=O)c(=O)[nH]c12
not listed: [4]
inactive: all other assays above

C=CCOC(=O)CCCCCCCC
inactive: [1] | [2] | [3] | [5] | [6] | [7]

O=c1c(O)c(O)c1=O
inactive: [1] | [2] | [3] | [5] | [6] | [7]

Cc1ccc(S(=O)(=O)NC(=O)NN2CC3CCCC3C2)cc1 (stereo not drawn)
inactive: [1] | [2] | [3] | [4] | [6] | [7]
